Test results: article PMC5540273 (PLoS ONE, 2017)

Key:
Conditions in all cases: concentration: 1 μM, replicates: in singlicate; n = 1
[1] = system: TTK
[2] = system: TXK
[3] = system: TYK2(JH1domain-catalytic)
[4] = system: TYK2(JH2domain-pseudokinase)
[5] = system: TYRO3
[6] = system: ULK1
[7] = system: ULK2
[8] = system: ULK3
[9] = system: T1, VEGFR2
T1 construct: gene KDR

[10] = system: T2, VPS34
T2 construct: gene PIK3C3

[11] = system: VRK2
[12] = system: WEE1
[13] = system: WEE2
[14] = system: WNK1
[15] = system: WNK2
[16] = system: WNK3
[17] = system: WNK4
[18] = system: T3, YANK1
T3 construct: gene STK32A

[19] = system: T4, YANK2
T4 construct: gene STK32B

[20] = system: T5, YANK3
T5 construct: gene STK32C
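Note: KINOMEscan kinase panel screen.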

Compound | %Inh [1] [%] | %Inh [2] [%] | %Inh [3] [%] | %Inh [4] [%] | %Inh [5] [%] | %Inh [6] [%] | %Inh [7] [%] | %Inh [8] [%] | %Inh [9] [%] | %Inh [10] [%] | %Inh [11] [%] | %Inh [12] [%] | %Inh [13] [%] | %Inh [14] [%] | %Inh [15] [%] | %Inh [16] [%] | %Inh [17] [%] | %Inh [18] [%] | %Inh [19] [%] | %Inh [20] [%]
COC(=O)c1c(-c2ccccc2)c2cc(C(=O)O)ccc2c(=O)n1Cc1ccccc1 | 4 | 0 | 0 | 4 | 7 | 0 | 0 | 0 | 0 | 9 | 0 | 0 | 0 | 0 | 0 | 0 | 3 | 0 | 3 | 2
O=C(Nc1n[nH]c2nc(-c3nccs3)c(Br)cc12)C1CC1 [SB-742251] | 0 | 0 | 36 | 77 | 0 | 21 | 7 | 0 | 0 | 0 | 0 | 16 | 7 | 23 | 2 | 35 | 51 | 6 | 0 | 7
COc1ccc2nc(-c3cccc(C)n3)nc(Nc3ccncc3)c2c1 [GSK204919] | 0 | 9 | 10 | 82 | 4 | 4 | 0 | 2 | 0 | 0 | 33 | 0 | 2 | 5 | 3 | 8 | 9 | 19 | 2 | 18
CS(=O)(=O)c1ccc(-c2nc3n(c2-c2ccncc2)CCC3)cc1 [SKF-105942] | 0 | 0 | 0 | 0 | 0 | 19 | 0 | 11 | 0 | 0 | 12 | 0 | 10 | 0 | 0 | 0 | 29 | 0 | 0 | 100
O=C(Nc1n[nH]c2cc(-c3cccc(F)c3F)ccc12)C1CC1 [SB-733894] | 1 | 0 | 1 | 0 | 0 | 0 | 51 | 4 | 20 | 0 | 0 | 0 | 0 | 0 | 0 | 0 | 0 | 0 | 0 | 0
COC(=O)c1c(-c2ccccc2)c2cc(OC)ccc2c(=O)n1Cc1ccccc1 | 14 | 12 | 7 | 0 | 0 | 1 | 0 | 0 | 7 | 0 | 0 | 0 | 9 | 0 | 0 | 0 | 0 | 0 | 4 | 0
Cc1cc(N2Cc3ccccc3C2)nc(Nc2ccc(S(=O)(=O)N3CCOCC3)cc2)n1.Cl [GSK1669917] | 0 | 0 | 7 | 0 | 0 | 0 | 0 | 0 | 0 | 0 | 0 | 3 | 0 | 0 | 7 | 2 | 10 | 7 | 0 | 0
COc1ccc(C2=C(Nc3cccc(C(=O)O)c3)C(=O)NC2=O)cc1 [SB-390765] | 10 | 21 | 0 | 0 | 22 | 16 | 8 | 28 | 21 | 33 | 0 | 0 | 16 | 49 | 15 | 23 | 24 | 0 | 0 | 0
COc1cccc(-c2cc(-c3c[nH]nc3-c3ccccn3)ccn2)c1 [GW680338] | 23 | 0 | 12 | 9 | 0 | 0 | 0 | 7 | 0 | 0 | 24 | 19 | 4 | 0 | 17 | 26 | 25 | 2 | 0 | 0
COc1cc2nccc(Nc3ccc(NC(=O)c4ccc(C)cc4)c(O)c3)c2cc1OC.Cl [GW440132] | 0 | 10 | 0 | 1 | 0 | 21 | 0 | 7 | 0 | 14 | 0 | 2 | 11 | 7 | 14 | 14 | 0 | 11 | 0 | 16
C[C@@H]1CCCCN1c1cc(-c2ccc3c(N)n[nH]c3c2)nc(N)n1 [GSK2258759] | 0 | 0 | 0 | 3 | 0 | 0 | 0 | 0 | 0 | 0 | 0 | 0 | 13 | 0 | 6 | 16 | 39 | 3 | 0 | 0
